The target in test [1] is Acetylcholinesterase (Homo sapiens) (UniProt P22303). The test can be described thus: Acetylcholinesterase (AChE) small molecule antagonists: colormetric cell-based qHTS assay (AID 1347395). Also: nearly all actives have a fitted effect of over 30% in size. Also: potency is read from the fitted curve at half-maximal effect. In short, it runs like this: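 Colorimetric readout: DTNB quantifies thiocholine from acetylthiocholine hydrolysed by endogenous AChE of SH-SY5Y cells (2,000/well, plated overnight). Compound pretreatment 30 min, substrate incubation 90 min, both 37 C.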
Chain of Acetylcholinesterase (Homo sapiens) (P22303 whole entry, looked up): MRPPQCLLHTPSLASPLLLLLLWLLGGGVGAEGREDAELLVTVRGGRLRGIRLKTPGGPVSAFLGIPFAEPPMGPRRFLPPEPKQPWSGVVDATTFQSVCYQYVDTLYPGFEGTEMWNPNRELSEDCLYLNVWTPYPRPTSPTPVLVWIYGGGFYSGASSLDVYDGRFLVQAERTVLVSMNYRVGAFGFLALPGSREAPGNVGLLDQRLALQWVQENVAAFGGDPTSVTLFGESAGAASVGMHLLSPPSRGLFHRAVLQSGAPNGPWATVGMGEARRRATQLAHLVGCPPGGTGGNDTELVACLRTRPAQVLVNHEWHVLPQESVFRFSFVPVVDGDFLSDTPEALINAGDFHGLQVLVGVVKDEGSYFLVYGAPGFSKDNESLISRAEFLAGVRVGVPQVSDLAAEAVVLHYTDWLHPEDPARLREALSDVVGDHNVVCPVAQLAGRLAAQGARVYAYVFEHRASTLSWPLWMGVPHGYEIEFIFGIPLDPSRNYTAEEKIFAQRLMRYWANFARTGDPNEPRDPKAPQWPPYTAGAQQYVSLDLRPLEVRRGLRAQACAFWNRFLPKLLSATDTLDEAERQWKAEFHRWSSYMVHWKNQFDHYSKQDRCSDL
Background: In qHTS, concentration-response curves come from the screen itself.

Test [2] shares this target. The test can be described thus: Acetylcholinesterase (AChE) small molecule antagonists: enzyme-based qHTS assay (AID 1347397). Also: nearly all actives have a fitted effect of over 55% in size. Also: potency is read from the fitted curve at half-maximal effect. The settings on record: Potency: AChE enzyme activity inhibition; outcome: AChE enzyme activity inhibition. In short, it runs like this: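 Tox21 library chemicals are tested in qHTS format against recombinant human AChE. The enzyme, dispensed at 50 mU/mL, sits with compound for 30 min at room temperature. A DTNB–acetylthiocholine cocktail follows, and colour is read after 10 min.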

Test [3] has the same target. The test is described as follows: Acetylcholinesterase (AChE) small molecule antagonists: fluorescence cell-based qHTS assay (AID 1347398). Also: nearly all actives have a fitted effect of over 50% in size. Also: potency is read from the fitted curve at half-maximal effect. Particulars: Potency: AChE activity; outcome: AChE activity. In short, it runs like this:
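Cellular AChE inhibition: SH-SY5Y cells treated with test chemical for 30 min at 37 C, then acetylthiocholine hydrolysis followed over 40 min at room temperature via thiocholine-reactive Thiolite Green fluorescence (490/520 nm).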

Test [4] has the same target. The test can be described thus: Acetylcholinesterase (AChE) small molecule antagonists: enzyme-based qHTS assay with human liver microsomes (AID 1347399). Also: nearly all actives have a fitted effect of over 60% in size. Particulars: Potency: qHTS inhibition; outcome: qHTS inhibition. In short, it runs like this: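 Recombinant human AChE (50 mU/mL in the enzyme mix) and human liver microsomes (0.25 mg/mL final) were preincubated with compound and NADPH (0.25 mg/mL final) for 30 min at 37 C. Acetylthiocholine/DTNB was then added; thiocholine was read colorimetrically after 10 min at room temperature.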

The text below walks through data of PubChem BioAssay (Tox21).

Several values for one entry are separate records, joined by “and”; a condition that tells them apart may be missing. Equal entries are not always repeated. Records with an inconclusive call do not appear. A structure can be active in one record and inactive in another. Activity calls are given as the source filed them. Calls follow the shape of the full dose curve. Non-standard residues stand in square brackets, D forms with d. Residues, ends and D or L forms follow the SMILES beside them. pGlu = O=C1CC[C@@H](C(=O)O)N1
% is scaled to controls: 0 for no effect and ±100 for the full control effect.

Turning to `CC(=O)O[C@@H]1C(=O)O[C@@H]2[C@H]1OC(=O)[C@@H]2OC(C)=O`, the Potency entry in test [1], in test [2], in test [3] and in test [4] was “inactive” in each case.
As to `O=C(c1ccc(O)c(O)c1)c1ccc(O)cc1O`, the Potency entry in test [1], in test [2], in test [3] and in test [4] was “inactive” in each case.
Regarding `CCCCCCCCCCCC`, the Potency result in test [1], in test [2], in test [3] and in test [4] was “inactive” throughout.
As for `CC(=O)OCC(=O)[C@H]1CC[C@H]2[C@@H]3CCC4=CC(=O)CC[C@]4(C)[C@H]3CC[C@]12C`, the Potency result in test [1], in test [2], in test [3] and in test [4] was “inactive” throughout.
With `CC(=O)OC(C)(C)C`, the Potency result in test [1], in test [2], in test [3] and in test [4] was “inactive” each time.
As to `Cc1c(C)c2c(c(C)c1O)CCC(C)(COc1ccc(CC3SC(=O)NC3=O)cc1)O2` (stereo not given), the Potency result in test [1], in test [2], in test [3] and in test [4] was “inactive” throughout.
For the compound `CCOC(=O)/C=C/c1ccccc1`, the Potency result in test [1], in test [2], in test [3] and in test [4] was “inactive” in each case.
In the case of `C#C[C@]1(O)CC[C@H]2[C@@H]3CCc4cc(O)ccc4[C@H]3CC[C@@]21C`, the Potency result in test [1], in test [2], in test [3] and in test [4] was “inactive” throughout.
On to `CCOC(=O)COC(=O)c1ccccc1C(=O)OCC`, for which the Potency result in test [1], in test [2], in test [3] and in test [4] was “inactive” each time.
As for `COc1ccccc1OCC(O)COC(N)=O` (stereo not given), the Potency result in test [1], in test [2], in test [3] and in test [4] was “inactive” in each case.
In the case of `O=C(O)c1cccc(Oc2ccccc2)c1`, the Potency entry in test [1], in test [2], in test [3] and in test [4] was “inactive” throughout.
Turning to `O=S(=O)(O)c1ccc(O)cc1`, the Potency result in test [1], in test [2], in test [3] and in test [4] was “inactive” in each case.
Take `O=C[C@@H](O)[C@H](O)[C@H](O)CO`: the Potency result in test [1], in test [2], in test [3] and in test [4] was “inactive” each time.
Take `CC(=O)OC[C@H]1O[C@@H](OC(C)=O)[C@H](OC(C)=O)[C@@H]1OC(C)=O`: the Potency entry in test [1], in test [2], in test [3] and in test [4] was “inactive” in each case.
`CCCCCCCCS(=O)(=O)O`: the Potency entry in test [1], in test [2], in test [3] and in test [4] was “inactive” in each case.
Consider `C[C@]1(Cn2ccnn2)[C@H](C(=O)O)N2C(=O)C[C@H]2S1(=O)=O`, for which the Potency entry in test [1], in test [2], in test [3] and in test [4] was “inactive” each time.
On to `CC(C)OC(=O)C(C(=O)OC(C)C)=C1SC=CS1`, for which the Potency result in test [1], in test [2], in test [3] and in test [4] was “inactive” each time.
Turning to `CCCCCCC`, the Potency result in test [1], in test [2], in test [3] and in test [4] was “inactive” throughout.
For the compound `O=C(NCCCN1CCOCC1)c1ccc(Cl)cc1`, the Potency result in test [1], in test [2], in test [3] and in test [4] was “inactive” each time.
Take `CCCCOC(=O)CC#N`: the Potency result in test [1], in test [2], in test [3] and in test [4] was “inactive” throughout.
For the compound `CCOc1ccc([N+](=O)[O-])cc1`, the Potency result in test [1], in test [2], in test [3] and in test [4] was “inactive” throughout.
With `CCCc1ccc(O)cc1`, the Potency result in test [1], in test [2], in test [3] and in test [4] was “inactive” each time.
In the case of `CCN(CC)c1ccc(C(=O)c2ccccc2C(=O)O)c(O)c1`, the Potency result in test [1], in test [2], in test [3] and in test [4] was “inactive” in each case.
In the case of `Clc1cc(Cl)nc(Cl)n1`, the Potency result in test [1], in test [2], in test [3] and in test [4] was “inactive” throughout.
Take `O=C1CCCc2c(O)cccc21`: the Potency entry in test [1], in test [2], in test [3] and in test [4] was “inactive” each time.
For the compound `C=C(C)[C@@H]1CC=C(C)CC1`, the Potency result in test [1], in test [2], in test [3] and in test [4] was “inactive” in each case.
`COC(=O)c1ccc(C(=O)O)cc1`: the Potency entry in test [1], in test [2], in test [3] and in test [4] was “inactive” each time.
For the compound `O=C(Oc1ccccc1C(=O)O)c1ccccc1O`, the Potency result in test [1], in test [2], in test [3] and in test [4] was “inactive” throughout.
On to `N#Cc1ccc(CC(=O)c2cccc(C(F)(F)F)c2)cc1`, for which the Potency result in test [1], in test [2], in test [3] and in test [4] was “inactive” throughout.
As for `CC(C)OC(C)C`, the Potency entry in test [1], in test [2], in test [3] and in test [4] was “inactive” in each case.
On to `Nc1ccc([N+](=O)[O-])c(C(F)(F)F)c1`, for which the Potency entry in test [1], in test [2], in test [3] and in test [4] was “inactive” throughout.
As for `O=C1Nc2ccc([N+](=O)[O-])cc2C1=O`, the Potency result in test [1], in test [2], in test [3] and in test [4] was “inactive” each time.
As for `O=C(C(=O)c1ccc(Br)cc1)c1ccc(Br)cc1`, in test [1], the activity, negative = inhibition is 1.28% [at 23.6 µM] (inactive). Also, the activity change, negative = inhibition in test [2] was 1.82% [at 23.6 µM] (inactive); in test [3] it was -2.19% [at 23.8 µM] (inactive); in test [4], -3.65% [at 23.6 µM] (inactive).
Turning to `CC1=Nc2ccccc2C1(C)C`, the Potency result in test [1], in test [2], in test [3] and in test [4] was “inactive” in each case.
In the case of `CC(=O)NCCCCCC(=O)O`, the Potency entry in test [1], in test [2], in test [3] and in test [4] was “inactive” throughout.
Turning to `CCOCCC(=O)OCC`, the Potency result in test [1], in test [2], in test [3] and in test [4] was “inactive” throughout.
`O=C1NC(=O)c2ccccc21`: the Potency entry in test [1], in test [2], in test [3] and in test [4] was “inactive” in each case.
As to `Cc1ccc(C)c(O)c1`, the Potency entry in test [1], in test [2], in test [3] and in test [4] was “inactive” throughout.
On to `CCn1cc(C(=O)O)c(=O)c2cc3c(cc21)OCO3`, for which the Potency entry in test [1], in test [2], in test [3] and in test [4] was “inactive” throughout.
Turning to `CC(C)(C)C(=O)C1C(=O)c2ccccc2C1=O`, the Potency entry in test [1], in test [2], in test [3] and in test [4] was “inactive” in each case.
Consider `COc1ccccc1N1CCN(CCCCNC(=O)c2ccc(-c3ccc(C(C)=O)cc3)cc2)CC1`, for which the Potency result in test [1], in test [2], in test [3] and in test [4] was “inactive” throughout.
For `CCCCOC(=O)C(=O)OCCCC`, the Potency result in test [1], in test [2], in test [3] and in test [4] was “inactive” throughout.
Regarding `SCCc1cnccn1`, the Potency entry in test [1], in test [2], in test [3] and in test [4] was “inactive” throughout.
`O=C1OC2(c3ccccc31)c1cc(Br)c(O)c(Br)c1Oc1c2cc(Br)c(O)c1Br`: the Potency result in test [1], in test [2], in test [3] and in test [4] was “inactive” throughout.
For the compound `C[C@H](N)[C@H](O)c1cccc(O)c1`, the Potency entry in test [1], in test [2], in test [3] and in test [4] was “inactive” in each case.
As for `CCCCCCCCCCCCCC[N+](C)(C)C`, the Potency entry in test [1] and in test [4] was “inactive” each time. In addition, the Potency is 30.6 µM (active) and 70.9 µM (active) and inactive in test [2]; 61.1 µM (active) and 39.9 µM (active) in test [3].
With `O=C(O)CCC(=O)C(=O)O`, the Potency entry in test [1], in test [2], in test [3] and in test [4] was “inactive” each time.
Consider `O=c1cc(-c2ccccc2)oc2ccccc12`, for which the Potency result in test [1], in test [2], in test [3] and in test [4] was “inactive” throughout.
`O=C(O)c1ccc[n+]([O-])c1`: the Potency entry in test [1], in test [2], in test [3] and in test [4] was “inactive” in each case.
For `CC1(C)C(=O)NC(=O)N1CO`, the Potency result in test [1], in test [2], in test [3] and in test [4] was “inactive” throughout.
Turning to `CC1(C)OC[C@@H](COC(=O)CCc2ccc(OC[C@@H](O)CNCCNC(=O)N3CCOCC3)cc2)O1`, the Potency entry in test [1], in test [2], in test [3] and in test [4] was “inactive” each time.
`COc1cc(C)cc(O)c1`: the Potency entry in test [1], in test [2], in test [3] and in test [4] was “inactive” in each case.
In the case of `Cc1cc(C)cc(N)c1`, the Potency entry in test [1], in test [2], in test [3] and in test [4] was “inactive” each time.
On to `CC(C)N=C=NC(C)C`, for which the Potency result in test [1], in test [2], in test [3] and in test [4] was “inactive” throughout.
For `Cc1cc(OCCOCC[N+](C)(C)Cc2ccccc2)ccc1C(C)(C)CC(C)(C)C`, the Potency in test [1] is 39.7 µM (active) and 17.4 µM (active); in test [2], 56.1 µM (active) and 30.9 µM (active); in test [3], 14.1 µM (active) and 8.71 µM (active). Also, the Potency result in test [4] was “inactive”.
Consider `Cc1ccc(S(=O)(=O)N=C=O)cc1`, for which the Potency entry in test [1], in test [2], in test [3] and in test [4] was “inactive” throughout.
As to `COCCOCC(OC)OC`, the Potency entry in test [1], in test [2], in test [3] and in test [4] was “inactive” throughout.
Turning to `CCCCC(C=O)CC` (stereo not given), the Potency entry in test [1], in test [2], in test [3] and in test [4] was “inactive” in each case.
With `CCCCOC(=O)C(C)Oc1ccc(Oc2ccc(C(F)(F)F)cn2)cc1` (stereo not given), the Potency entry in test [1], in test [2], in test [3] and in test [4] was “inactive” throughout.
Take `CCNC(=O)[C@@H]1CCCN1C(=O)[C@H](CCCN=C(N)N)NC(=O)[C@H](CC(C)C)NC(=O)CNC(=O)[C@H](Cc1ccc(O)cc1)NC(=O)[C@H](CO)NC(=O)[C@H](Cc1c[nH]c2ccccc12)NC(=O)[C@H](Cc1cnc[nH]1)NC(=O)[C@@H]1CCC(=O)N1` ([pGlu]HWSYGLRP-NHEt): the Potency entry in test [1], in test [2], in test [3] and in test [4] was “inactive” throughout.
